Shown are actives, neighbours in structure and some others; about 1.7% of the full set was active somewhere.
PTHR1 agonist: qHTS for PTHR1 Agonists: Primary Screen | Parathyroid hormone/parathyroid hormone-related peptide receptor (Homo sapiens), Q03431 | 0.075% of 410,000 active | HEK293 GP2 PTHR1 cells, GloSensor cAMP luminescence, 1 h | Potency, µM (titrated, usually from 115 µM), inactives show at the highest dose activation, usual class: activators; further: nearly all actives have a fitted effect of over 55% in size
Target sequence (Q03431 whole entry, looked up): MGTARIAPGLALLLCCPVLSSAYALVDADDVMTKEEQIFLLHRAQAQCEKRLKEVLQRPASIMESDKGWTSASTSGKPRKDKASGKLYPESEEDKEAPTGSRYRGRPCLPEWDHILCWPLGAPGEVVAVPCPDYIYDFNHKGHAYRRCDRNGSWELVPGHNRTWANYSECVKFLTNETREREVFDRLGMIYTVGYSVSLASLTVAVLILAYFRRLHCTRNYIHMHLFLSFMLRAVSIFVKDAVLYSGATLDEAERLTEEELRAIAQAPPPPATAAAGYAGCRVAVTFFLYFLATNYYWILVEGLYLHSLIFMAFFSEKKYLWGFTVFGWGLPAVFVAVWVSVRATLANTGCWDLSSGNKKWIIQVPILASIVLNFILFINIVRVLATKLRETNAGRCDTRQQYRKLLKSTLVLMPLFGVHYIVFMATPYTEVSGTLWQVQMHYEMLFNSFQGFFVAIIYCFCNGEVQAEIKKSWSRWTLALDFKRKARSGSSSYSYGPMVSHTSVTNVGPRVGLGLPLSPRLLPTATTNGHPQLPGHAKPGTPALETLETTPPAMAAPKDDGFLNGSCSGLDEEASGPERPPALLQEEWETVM
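HEK-293-derived GP2 cells expressing PTHR1 and a GloSensor cAMP reporter, 3,000/well, plated overnight, given luciferin plus IBMX (each 0.5 mM as added) for 1 h at 37 °C, then compound for 1 h at 37 °C. Luminescence was read after 15 min at room temperature.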
GLP1R inv ag: qHTS of GLP-1 Receptor Inverse Agonists (Inhibition Mode); Glucagon-like peptide 1 receptor (Homo sapiens), P43220; HEK293 GLP-1R CRE-luciferase, luminescence, 24 h; GLP-1R form is constitutively active; Potency, µM (highest dose often 38.3 µM), for inactives: top-dose activity change, negative = inhibition, usual class: inhibitors; 1.6% of 410,000 active; AID 624417, 2012; further: on the % scale 0 is the no-effect control and ±100 the full control effect; nearly all actives have a fitted effect of over 55% in size
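Using stably transfected HEK293 (constitutively active GLP-1R, cAMP-luciferase reporter), compounds were incubated 24 hr and luciferase measured by luminescence.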
HEK293 tox: qHTS of GLP-1 Receptor Inverse Agonists: Cytotox Screen; Potency, µM (highest dose often 38.3 µM), for the others: at the highest dose activity change, negative = inhibition, usual class: inhibitors; AID 624418, 2012; HEK293 cAMP-luciferase reporter cells, luminescence, 24 h; 0.13% of 410,000 active;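 further: loss of luciferase light is scored as toxicity; on the % scale 0 is the no-effect control and ±100 the full control effect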
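Cells in DMEM/10% Nu serum/1% pen-strep, 1536-well format. Pre-incubated 12 h, dosed with 23 nL compound, incubated a further 24 h. Luciferase detection, 12 min at room temp, luminescence.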
GLP-1R agonist: qHTS of GLP-1 Receptor Agonists; Glucagon-like peptide 1 receptor (Homo sapiens), P43220; HEK293 GLP-1R CRE-luciferase, luminescence, 4-6 h; cells express a hypersensitive GLP-1R form; Potency, µM (top dose mostly 45.6 µM), inactives show at the highest dose activation, hits mostly activators; 0.007% of 380,000 active; further: % of control where 0% means no effect
The depositor's hits bear a star; i = inactive; ? = inconclusive; / = no result given; [ ] = dose if it differs, or a comment. The call rests on the fitted dose curve; in most records, active means well fitted curve in the direction sought with a large enough effect; inconclusive means small, poorly fitted or top-dose-only effect, or another doubt; inactive means no such curve, though single readings can be large; an effect the other way counts as inactive or inconclusive. Potency means the concentration at half of the fitted maximal effect.

SMILES | PTHR1 agonist | GLP1R inv ag | HEK293 tox | GLP-1R agonist
COc1ccc([C@H]2/C=C\CN(C(=O)C3CCCC3)[C@@H](C)C(=O)N2Cc2ccc(F)cc2)cc1 | i | ? | -14.9% | 0.6%
Cc1cc(Cl)ccc1NNC(=O)c1c(C)noc1C | -39.8% | 1.41µM* | ? | 13.6%
CN(C)c1ccc(C=C2SC(=S)N(Cc3ccco3)C2=O)cc1 | -4.5% | -1.1% | -14.6% | 2.8%
CCCCNS(=O)(=O)c1ccc(C)c(-c2nnc3c4ccccc4c(C)nn23)c1 | -13.9% | 7.7% | 1.3% | /
COc1cccc(-n2c(SCc3ccc(F)cc3)nc3c([nH]c4ccccc43)c2=O)c1 | i | 8.91µM* | -15.3% | 3.6%
CCOC(=O)CSc1nc2cc(OC)c(OC)cc2c2nc(-c3ccccc3)nn12 | i | -11.5% | 0.5% | -0.9%
CC[C@H](c1ccccc1)c1noc(CCN(CC)CC)n1 | / | / | / | 6.1%
CCNC(=S)NN=C1c2ccccc2-c2ccccc21 | -22.8% | ? | ? | 26.8%
NNc1ccc(Cl)nn1 | -9.6% | 10µM* | ? | 21.4%
Cc1nn(C)c(Nc2ccc(Br)cc2)c1Br | -53.8% | ? | -18.9% | 8.7%
Cc1ccc(NC(=S)NC(NC(=O)c2ccccc2C)C(Cl)(Cl)Cl)c(C)c1 (stereo unspecified) | -9.9% | 5.62µM* | ? | -9.2%
Clc1cccc(-n2cc(-c3ccccc3)c3c(N4CCCCC4)ncnc32)c1 | i | 2.2% | 9.3% | /
CN(C)c1ccc(CNC(=O)c2ccc(Cn3c(SCc4ccccc4)nc4cccnc43)cc2)cc1 | -6.4% | -7.9% | 1.7% | /
CC1CC(C)CN(c2ccc(C(=O)NCc3ccc4c(c3)OCO4)cc2[N+](=O)[O-])C1 (stereo unspecified) | i | 11.2µM* | -17.1% | 3.1%
O=C(c1ccccc1[N+](=O)[O-])N(CCc1ccccc1)Cc1ccccc1 | -9.2% | ? | 1.3% | 8.2%
O=C(Nc1cccc(-c2cccc(Cl)c2)c1)C1CCN(Cc2ccc(CO)o2)CC1 | -16.7% | 3.55µM* | ? | 6.0%
CNC(=S)N1CCN(c2nc(-c3cccc(OC)c3)cs2)CC1 | -12.0% | -21.5% | -4.6% | -0.1%
CN1CCN(C(=S)c2cn(Cc3ccc(F)cc3)c3ccccc23)CC1 | i | 10µM* | -7.2% | 10.1%
CCCSCCCNC(=O)c1ccc2nc(Cc3ccccc3)oc2c1 | i | -17.8% | 0.6% | /
Cc1ccc2[nH]c3c(c2c1)CN(C(=O)CN1CCN(Cc2ccc4c(c2)OCO4)CC1)CC3 | i | 3.55µM* | -17.6% | -2.7%
C=CCSc1nc2ccccc2c(=O)n1C1CCOC(C)(C)C1 (stereo unspecified) | -25.9% | 10µM* | 4.3% | 11.6%
COc1cc(/C=N/Nc2ccccc2)ccc1O | i | 2.51µM* | 5.5% | 11.8%
Cc1cc(C(=O)NCCC(c2ccccc2)c2ccccc2)c(C)o1 | i | 8.91µM* | -1.4% | -0.1%
CN(C(=O)CSc1nc2ccc(NC(=O)c3cccc(F)c3)cc2s1)c1ccccc1 | -36.1% | 5.62µM* | ? | /
COc1ccc(-c2noc(CN(C(=O)c3cc(OC)c(OC)cc3OC)C(C)C)n2)cc1 | 25.5% | 0.4% | 7.5% | 5.8%
SMILES | PTHR1 agonist | GLP1R inv ag | HEK293 tox | GLP-1R agonist
CSc1ccc(CN(C)C(=O)c2cc(S(=O)(=O)NCc3ccccc3)ccc2C)cc1 | -22.3% | ? | -3.2% | -3.6%
CC(=O)Oc1c(-c2ccc(Br)o2)oc2ccccc2c1=O | -22.7% | 5.62µM* | i | 0.1%
O=S(=O)(NCc1nc2cccnc2n1Cc1ccc(F)cc1)c1ccc2c(c1)CCCC2 | -79.7% | 3.6% | -3.9% | /
CC1CCc2nc3ccccc3c(C(=O)OCC(=O)N3CCc4ccccc43)c2C1 (stereo unspecified) | i | 10.5% | -9.8% | -3.9%
Cc1cccc(Cn2c(CN3CCCC(C)C3)nc3c2c(=O)n(C)c(=O)n3C)c1 (stereo unspecified) | ? | 21.7% | -2.6% | /
Cc1ccc(NC(=O)C(=O)NCc2ccc(Cl)cc2)cc1 | -33.0% | 2.8% | -5.0% | /
O=C(NCCSCc1cccc(Cl)c1)C1CCN(S(=O)(=O)Cc2ccccc2)CC1 | -17.9% | -4.0% | -4.1% | /
CCn1c(=O)sc2cc(NS(=O)(=O)c3ccc(C)cc3)ccc21 | -20.4% | -4.7% | 3.9% | 8.2%

Screening results (PubChem BioAssay)
